The values that follow come from PubChem BioAssay.

Results filed as inconclusive are left out. Active and inactive are the calls of the source. Unless noted, cut-off not given; nearly all actives show IC50 up to about 30 µM.

The nature of assay [1]: JHH-DIPG-1 glioma cell viability, MIPE5.0 library, CellTiter-Glo luminescence, qHTS (AID 1347067; cut-off not given, nearly all actives have AC50 up to about 26 µM;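 further: cells exposed to compound for 48 hours before readout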). The conditions noted are these: JHH-DIPG-1 glioma viability, CellTiter-Glo ATP luminescence.
A short description of assay [2]: SU-DIPG-XXV glioma cell viability, MIPE5.0 library, qHTS (AID 1347068).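 On IC50: cells exposed to compound for 48 hours before viability readout.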
Assay [3] can be described thus: sensitizers of A549 cells to miR-34 induction, primary screen, imaging, A549 dox-inducible miR-34, nuclei and caspase counts (AID 1347080;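 active means compounds whose cell count with miR-34 switched on is under 0.7 times the count with it off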). The conditions noted are these: A549 miR-34 inducible, Hoechst nuclei count, 48 h.
A short description of assay [4]: survival rescue of mitochondrial mutant cells in low glucose, primary screen, MELAS cybrids, Rieske KO mouse fibroblasts, CellTiter-Glo (AID 1508586;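 active means mean z-score across replicates of 1.96 or higher in either the MELAS or the Rieske mutant cell line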;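 further: z relative to plate mean and SD of compound and empty wells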).
The mark [5] stands for this setting: stronger effect = lower value, cell number ratio, induced over uninduced.
The mark [6] stands for this setting: measured here: relative caspase fold change +Dox/-Dox.
Where [7] appears, read: measured here: total cells with miR-34 induction, stronger effect = lower value.
[8] abbreviates: measured here: total cells without miR-34 induction.

Take `CCNC(=O)Nc1ncc(-c2cc(-c3c(C)cc(OC)cc3C)nc(-c3cnccn3)n2)s1`: the outcome in assay [1] and in assay [2] was inactive.

`CCCCCCCCCCCCCCCC(=O)OC[C@H](COP(=O)([O-])OCC[N+](C)(C)C)OC(=O)CCCCCCCC(=O)O`: the fold change in assay [3] (setting [5]) is 0.924 (inactive); in assay [3] (setting [6]) it was 0.678. In addition, the cell count worked out at 5760 in assay [3] (setting [7]) and 6240 in assay [3] (setting [8]).

As for `CC1=NN(c2ccc(C(=O)O)cc2)C(=O)/C1=C/c1ccc(-c2cc(C)c(C)cc2[N+](=O)[O-])o1`, the outcome in assay [2] was inactive.

In the case of `O=C(O)c1ccccc1-c1ccc(/C=c2\sc3nc4cc(Br)cnc4n3c2=O)o1`, in assay [2], the result was inactive.

Turning to `COc1nnc2ccc(N3CCC(c4ccc(OCCN5CCN(C)C(=O)[C@H]5C)cc4)CC3)nn12`, the call in assay [2] was inactive.

Take `C/C=C(/C)C(=O)O[C@H]1C(C)=CC23C(=O)C(C=C(CO)[C@@H](O)[C@]12O)[C@H]1[C@@H](C[C@H]3C)C1(C)C` (stereo partly drawn): the molecule was classed as inactive in assay [2].

`COc1ccc(-c2cnc3c(-c4cccc5ncccc45)cnn3c2)cc1`: the molecule was classed as inactive in assay [2]. Also, the fold change was 0.802 (inactive) in assay [3] (setting [5]) and 0.646 in assay [3] (setting [6]). The cell count is 4530 in assay [3] (setting [7]) and 5640 in assay [3] (setting [8]). The z-score in assay [4] (MELAS cybrid survival, CellTiter-Glo 48 h, stronger effect = higher value) is -0.0268 (inactive); in assay [4] (Rieske KO mouse fibroblast survival, CellTiter-Glo 72 h) it was -0.688.

On to `O=c1[nH]nc2c3c(cccc13)NC(CN1Cc3ccccc3C1)=N2`, for which the call in assay [2] was inactive.

Turning to `C[C@H](NC(=O)[C@H]1NCC[C@@H]1O)c1ccc(-c2noc(CCC3CCCC3)n2)cc1`, the outcome in assay [2] was inactive.

For the molecule `C=CC(=O)N1CCC(CNc2ncnc(N)c2-c2ccc(Oc3ccccc3)cc2)CC1`, the molecule was classed as inactive in assay [2].

For `O=P(O)(O)OC1C(O)C(OP(=O)(O)O)C(O)C(OP(=O)(O)O)C1O` (stereo not drawn), the fold change in assay [3] (setting [5]) was 0.967 (inactive); in assay [3] (setting [6]) it was 0.962. For the same molecule, the values for the cell count in assay [3] (setting [7]) and in assay [3] (setting [8]) were 5750 and 5950, respectively.

`CC(C)Oc1ccc(C(=O)c2ccc(NC3=NCCN3)cc2)cc1`: the fold change was 1.07 (inactive) in assay [3] (setting [5]) and 0.773 in assay [3] (setting [6]). The cell count in assay [3] (setting [7]) amounted to 6020; in assay [3] (setting [8]), 5650.

Take `O=C(O)CCC/C=C\C[C@H]1C(=O)C=C[C@@H]1/C=C/[C@@H](O)CCc1ccccc1`: the figures for the fold change in assay [3] (setting [5]) and in assay [3] (setting [6]) were 0.944 (inactive) and 0.959, respectively. Besides, the cell count in assay [3] (setting [7]) came out at 5880; in assay [3] (setting [8]) it was 6220.

With `O=C1S/C(=C\c2ccc(OCc3cccc(B(O)O)c3)cc2)C(=O)N1Cc1ccc(F)cc1`, the IC50 in assay [2] was 23.5 µM (active).

As to `O=C(O)C[C@H]1CCc2c1[nH]c1ccc(OCc3ccc(C4CCCC4)c(C(F)(F)F)c3)cc21`, in assay [2], the molecule was called inactive.

With `N[C@@H](CSCCB(O)O)C(=O)O`, the fold change is 1.01 (inactive) in assay [3] (setting [5]) and 1.73 in assay [3] (setting [6]). For the same molecule, the cell count in assay [3] (setting [7]) turned out to be 6340; in assay [3] (setting [8]), 6260.

In the case of `COc1ccc(-c2c(C)nn3c(NCCN4CCOCC4)cc(C)nc23)cc1OC`, the molecule was called inactive in assay [2].

`C[C@]12CCC3[C@@H](CC[C@H]4NC(=O)C=C[C@]34C)[C@@H]1CC[C@@H]2C(=O)Nc1cc(C(F)(F)F)ccc1C(F)(F)F` (stereo partly drawn): the call in assay [2] was inactive.

As to `Nc1nc2[nH]c(=O)[nH]c2c(=O)[nH]1`, the fold change is 0.901 (inactive) in assay [3] (setting [5]) and 0.746 in assay [3] (setting [6]). The cell count worked out at 6070 in assay [3] (setting [7]) and 6740 in assay [3] (setting [8]).

In the case of `CCCCCCCCCCCCCCCCCCCCCCCCC(=O)OC`, the fold change in assay [3] (setting [5]) was 1.06 (inactive); in assay [3] (setting [6]), 0.88. In addition, the cell count was determined as 6850 in assay [3] (setting [7]) and 6470 in assay [3] (setting [8]).
